The list is not random: actives were taken first. Their share in the collection is about 2.6%.
TRPV1 PAM: potentiators of human vanilloid receptor 1 (TRPV1) | potentiation, % at 8.33 µM | 320,000 tested, 0.02% active | TRPV1-expressing cells, Fluo-8 calcium influx, capsaicin EC20 potentiation | Q8NER1; in the data active means potentiation above about 80%; inconclusive means between about 30% and that limit
Target sequence (Q8NER1 whole entry, looked up): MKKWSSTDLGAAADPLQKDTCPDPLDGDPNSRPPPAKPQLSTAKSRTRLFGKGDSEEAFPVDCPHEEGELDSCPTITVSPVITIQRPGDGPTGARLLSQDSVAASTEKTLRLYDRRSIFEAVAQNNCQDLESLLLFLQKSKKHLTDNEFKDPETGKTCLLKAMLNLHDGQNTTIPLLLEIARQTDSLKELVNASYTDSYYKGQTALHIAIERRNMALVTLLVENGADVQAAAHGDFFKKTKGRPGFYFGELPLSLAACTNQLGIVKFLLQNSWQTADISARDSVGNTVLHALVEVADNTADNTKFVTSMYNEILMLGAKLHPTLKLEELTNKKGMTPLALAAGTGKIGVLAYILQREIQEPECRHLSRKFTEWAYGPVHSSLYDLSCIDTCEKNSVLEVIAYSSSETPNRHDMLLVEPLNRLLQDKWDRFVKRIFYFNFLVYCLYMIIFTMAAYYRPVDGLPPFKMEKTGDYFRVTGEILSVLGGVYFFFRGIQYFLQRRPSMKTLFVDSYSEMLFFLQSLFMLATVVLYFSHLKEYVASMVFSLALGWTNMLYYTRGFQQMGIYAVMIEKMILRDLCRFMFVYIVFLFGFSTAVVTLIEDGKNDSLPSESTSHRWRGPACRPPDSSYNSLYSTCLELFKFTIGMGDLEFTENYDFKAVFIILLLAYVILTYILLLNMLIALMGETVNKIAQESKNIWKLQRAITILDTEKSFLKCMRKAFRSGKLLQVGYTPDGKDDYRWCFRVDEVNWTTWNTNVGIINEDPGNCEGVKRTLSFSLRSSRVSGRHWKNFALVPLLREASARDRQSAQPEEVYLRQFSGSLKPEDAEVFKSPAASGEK
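TRPV1-expressing cells were cultured overnight at 35.5C and loaded with Fluo-8 calcium dye for 40 to 90 min at room temperature. After a 10 s baseline, compound was added and calcium influx was read kinetically for 3 min (ex 480/em 520 nm).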
KCNH2 WT inh: KCNH2 (human, wildtype) channel inhibition | U2OS, BacMam KCNH2, thallium flux FluxOr; stronger effect = lower value | activity change, % at 1.84 µM | 340,000 tested, 0.37% active;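 active means maximum activity change below -70%; inconclusive means maximum activity change between -70% and -50%; inactive means maximum activity change above -50%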
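U2OS cells transduced with wild-type KCNH2 virus are loaded with FluxOr dye for 45 min, and thallium flux is measured in kinetic reads before and after stimulation buffer. Rate constants are normalized to DMSO controls.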
p53 reactivation: restores transcriptional activity of mutant p53; H1299 p53-A138V BP100-luciferase reporter, luminescence, 24 h; Potency, µM (top dose mostly 92.2 µM), usual class: activators; 320,000 tested, 0.063% active; active means well fitted activation curve with a large enough effect; inconclusive means small, poorly fitted or top-dose-only effect; inactive means no such curve, though single readings can be large or run the other way; further: nearly all actives have a fitted effect of over 45% in size
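H1299 (p53-null), stable ts p53-A138V + BP100-Luc; 1000 cells/well, Opti-MEM/10% FBS; cpd 4 pt, 1:5; 24 h, 37 deg C, 5% CO2; detection reagent 10 min RT; luminescence.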
KCNH2 3.1 inh: inhibitors of human KCNH2 3.1 potassium channel isoform. U2OS KCNH2 3.1, thallium flux FluxOr; stronger effect = lower value. activity change, % (tested at about 1.8 µM). 340,000 tested, 0.95% active. AID 720553;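 active means maximum activity change below -70%; inconclusive means maximum activity change from -70% to -50%; inactive means maximum activity change above -50%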;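 further: thallium influx rate constant from kinetic fluorescence after stimulation buffer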
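Thallium flux via FluxOr fluorescence (Red40 quencher, 45 min loading) in U2OS cells virally expressing the KCNH2 3.1 isoform (1.77 x 10^8 /mL virus, overnight at 37 C). Rate constants from 2-min kinetic reads post-stimulation, normalised to positive and negative controls.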
ClpP mod: qHTS Assay for Activators of ClpP | Potency, µM (titrated, usually from 57.5 µM) | ATP-dependent Clp protease proteolytic subunit (Bacillus subtilis (strain 168)), P80244 | 340,000 tested, 1.9% active | purified B. subtilis ClpP, FRET peptide cleavage, 20 min; active means well fitted falling curve with a large enough effect; inconclusive means small, poorly fitted or top-dose-only effect; inactive means no such curve, though single readings can be large or run the other way; further: the source files actives as falling curves though it sought activators and does not explain the sign; nearly all actives have a fitted effect of over 65% in size
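Purified B. subtilis ClpP, 10 microg/mL final in Tris/HCl pH8 with KCl, BSA, glycerol and Tween-20, cleaved an Abz/nitrotyrosine-quenched decapeptide. Fluorescence (ex 320, em 430) was read at 0 and 20 min at room temperature. Delta was normalized to 5.8 microM ADEP and DMSO/no-enzyme controls.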
TRPV1 ag: human TRPV1 agonism. Q8NER1. TRPV1-expressing cells, Fluo-8 calcium influx, agonist mode. activation, % at 8.33 µM. 320,000 tested, 0.19% active; in the data active means activation above about 80%; inconclusive means between about 30% and that limit
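TRPV1-expressing cells were cultured overnight at 35.5C and loaded with Fluo-8 calcium dye for 40 to 90 min at room temperature. After a 10 s baseline, compound was added and calcium influx was read kinetically for 3 min (ex 480/em 520 nm).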
A number is an active result; . = inactive; ? = inconclusive; / = no result shown.

SMILES	TRPV1 PAM	KCNH2 WT inh	p53 reactivation	KCNH2 3.1 inh	ClpP mod	TRPV1 ag
CCn1c(C)c(C)c2cc(C(=O)NCc3ccc(OC(C)C)cc3)ccc21	/	/	/	/	.	/
CCCCN(CC)CCNC(=O)c1cn(-c2ccc(Cl)cc2)c(=O)c2ccccc12	.	?	.	-78.1	/	.
COc1ccc(CN2C[C@@H](CO)O[C@@H](n3cnc4c(N5CCOCC5)ncnc43)C2)cc1	/	/	/	/	.	/
CC(=O)c1ccc(N2CCN(C(=O)Nc3ccc(Cl)cc3)CC2)cc1	.	.	.	.	.	84
CSc1ccc(CN2CCC(CO)(Cc3ccc(Cl)cc3)CC2)cc1	.	.	.	-100.5	/	.
Cc1ccc([C@@H]2C[C@H]3[C@@H](CN2S(=O)(=O)c2ccc(C)cc2)C(=O)C[C@@H](c2ccc(Cl)cc2)N3S(=O)(=O)c2ccccc2C)cc1	/	.	/	.	.	/
COc1ccc(-c2[nH]nc3oc(=O)cc(C)c23)cc1	.	.	/	.	?	.
O=C(NCCCN1CCCC1=O)c1cccc(NS(=O)(=O)c2ccccc2)c1	.	.	.	.	35µM	.
COCCNC(=O)C1(C)CCCN(Cc2cc3ccccc3o2)C1 (stereo not drawn)	/	/	/	/	.	/
Cc1ccc(Cl)cc1N1CCN(CCNC(=O)Nc2ccc(Cl)cc2)CC1	/	/	/	/	.	/
COC(=O)c1ccc(NC(=O)CSc2cn(CC(=O)N3CCCCC3)c3ccccc23)cc1	/	/	/	/	.	/
O=C1CC(C(=O)Nc2ccc(Cl)cc2[N+](=O)[O-])C2(CCCCC2)O1 (stereo not drawn)	.	.	.	.	28µM	.
CSc1ccccc1NC(=O)CSc1nnnn1-c1ccccc1SC	.	.	.	.	.	.
COc1cc2c(NC3CCN(C)CC3)nc(N3CCCN(C)CC3)nc2cc1OCCCCN	/	/	/	/	.	/
CC(=O)c1cccc(NC(=O)N2CCCC2C(=O)NC2CCCC2)c1 (stereo not drawn)	.	.	.	.	/	.
Cc1nc(Cl)sc1C(=O)Nc1ccc(C(C)(C)C)cc1	.	.	.	.	/	80
COc1ccc(CCNC(=O)CCn2c(=O)c3cccn3c3ccc(F)cc32)cc1OC	/	/	/	/	.	/
O=[N+]([O-])c1cc(-c2n[nH]c(-c3ccccc3)n2)cc([N+](=O)[O-])c1	.	.	?	-78.0	.	.
Cc1ccc(NC(=O)c2cc(S(=O)(=O)N3CCOCC3)cs2)cc1	.	.	.	.	.	81
CC1(C(=O)NCc2ccccc2)CN(S(C)(=O)=O)CC(=O)N1C1CC1 (stereo not drawn)	/	/	/	/	.	/
COCCCNC(=O)c1ccc(-n2c(-c3ccccc3)cc3c2CCCC3)cc1	/	/	/	/	.	/
O=C(CSc1n[nH]c(-c2ccc(S(=O)(=O)N3CCCCC3)cc2)n1)Nc1nccs1	.	.	.	.	28µM	.
O=C(c1cccc(S(=O)(=O)N2CCOCC2)c1)N1CCCC(C(F)(F)F)C1 (stereo not drawn)	.	.	.	.	.	.
CNc1ccccc1C(=O)OC(C)C(=O)Nc1ccc(Cl)cn1 (stereo not drawn)	.	.	.	.	25µM	.
Cc1c(C(=O)Nc2cccc([N+](=O)[O-])c2)cnn1-c1ccccc1	.	.	.	.	.	103
SMILES	TRPV1 PAM	KCNH2 WT inh	p53 reactivation	KCNH2 3.1 inh	ClpP mod	TRPV1 ag
COc1cc(OC)c(NC(=O)Cn2cnc3sc(C)c(S(=O)(=O)N4CCC(C)CC4)c3c2=O)cc1Cl	/	/	/	/	.	/
CCc1nc(SCc2ccc(Cl)cc2)n[nH]1	.	.	.	.	.	.
CCn1c(/C=C/c2ccccc2)nc2ccccc21	.	.	.	.	14µM	?
CCOc1cc(C=NNC(=O)N(c2ccccc2)c2ccccc2)ccc1O	/	/	/	/	.	/
Nc1nc2nc(-c3ccccc3)cc(=O)n2[nH]1	.	.	.	.	.	.
O=C(O)C1CCN(c2nc(-c3ccccc3)nc3c2oc2ccccc23)CC1	.	.	.	.	.	.
O=[N+]([O-])c1ccc(CN2CCOCCOCCN(Cc3ccc([N+](=O)[O-])cc3)CCOCC2)cc1	.	-90	.	-115	/	.
O=C(CNC(=O)C1CCCCC1)OCc1ccccc1	/	/	/	/	.	/
CCCN(CCC)C(=O)c1cc2c(=O)n3cccc(C)c3nc2n1C	/	/	/	/	.	/
C(#Cc1ccccc1)Cn1nnc2ccccc21	.	.	?	.	28µM	.
Cc1ccc(NC(=S)NCc2ccc3c(c2)cc(C)n3C)c(C)c1	.	/	.	-103.5	.	.
CN(CCOc1ccc(Cl)cc1)CC(=O)Nc1ccc(OC(F)F)cc1	.	.	.	-85	.	.
COc1cc2c(NC3CCN(C)CC3)nc(N3CCCN(C)CC3)nc2cc1OCC1CCNCC1	/	/	/	/	.	/
N#Cc1c2c(c(NCCCN3CCOCC3)n3c1nc1ccccc13)CCC2	.	.	.	.	31.6µM	.
COc1ccc(-c2noc(-c3nnn(-c4cc(C)ccc4C)c3N)n2)cc1	/	/	/	/	.	/
CC(=O)c1cc(C(=O)Nc2ccc3ccccc3c2)c(C)o1	.	.	.	.	/	.
CCCCCCN1C[C@H](O)[C@@H](n2cc(C3CC3)nn2)C[C@@H]1c1ccc(OC)cc1	/	?	/	-117	.	/
CC(C)CN(CC(C)C)c1ccc(/C=C/c2nc3ccccc3s2)cc1	/	/	/	/	.	/
Cc1ccc(-n2cccn2)c(CN2CCCC(C(=O)c3ccc4c(c3)OCO4)C2)c1 (stereo not drawn)	.	?	.	-94	/	.
COc1ccccc1/C=N/NC(=O)c1ccc(=O)n(C)c1	.	.	.	.	.	.
Cc1ccc(-c2cc(-c3ccccc3)nc(Cl)n2)cc1	.	.	.	.	28µM	?
O=c1cc(-c2ccccc2)nc2nc(-c3ccccc3)[nH]n12	.	.	32µM	.	.	.
COc1ccc(Nc2nc(NCc3ccco3)nc(N3CCOCC3)n2)cc1	.	.	.	.	/	86
COc1ccc(C(=O)NC2CC2)cc1OC1CCN(Cc2ccc(F)cc2Cl)CC1	/	-75	/	-93	.	/
COc1cc(OC)cc(C(=O)NCC(=O)N2CC=C(c3ccccc3)CC2)c1	.	.	.	.	.	.
COCCCn1cc(CN(C)C2CN(Cc3cn(CCCOC)nn3)S(=O)(=O)C2)nn1 (stereo not drawn)	/	/	/	/	.	/
COc1ccc(N2CCN(c3ncnc4scc(-c5ccccc5)c34)CC2)cc1	.	.	.	.	/	.
CCN(CC)c1ccc2cc(-c3nc(-c4ccc(Cl)cc4Cl)cs3)c(=O)oc2c1	/	/	/	/	.	/
Nc1c(-c2ccccc2)nc(Cl)nc1-c1ccccc1	.	.	.	.	32µM	.
